# Assay outcomes (PubChem)
# Shown are actives, neighbours in structure and some others; about 6.7% of the full set was active somewhere.
# T cruzi growth-1 – blocks T. cruzi growth in NIH3T3 culture | inhibition, % at 8.34 µM | T. cruzi beta-gal in NIH3T3, GalScreen luminescence, 90 h | 77,000 compounds, 5.9% hits | AID 624255;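 active means mean inhibition above about 93%, with at least 55% of replicates each passing it, limit read from the data, passing the limit was not always enough; inconclusive means only one of those two conditions holds; inactive means neither condition holds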
# Pf Dd2 inh – inhibitors of Plasmodium falciparum Dd2 growth; P. falciparum Dd2 growth, SYBR Green, 72 h; hits give low values; activity change, % at 10 µM; 94,000 compounds, 2.3% hits; in the data active means activity change below about -80%; inconclusive means no clear call, values can overlap the other calls
# C diff HTS – C. difficile growth inhibition; AID 1259249; 86,000 compounds, 0.25% hits; growth activity, negative = inhibition, % at 16 µg/mL (by protocol); Clostridium difficile clinical isolate growth, OD600, 24 h; hits give low values;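 active means mean growth activity at or below -80% and every replicate also at or below -80%; inconclusive means mean at or below -80% but some replicate above -80%; inactive means mean growth activity above -80%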;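 further: 0% = DMSO wells and -100% = levofloxacin 16 µg/mL wells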
# T cruzi growth-2 – Trypanosoma cruzi proliferation inhibition | T. cruzi beta-gal in NIH3T3, GalScreen luminescence, 90 h | shares compounds with T cruzi growth-1 | inhibition, % at 8.35 µM | 5,600 compounds, 72% hits;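 active means mean replicate inhibition above about 95% and at least 55% of replicates individually reaching it, limit read from the data; inconclusive means only one of the two criteria is met; inactive means neither criterion is met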
# T cruzi growth-3 – blocks T. cruzi growth in NIH3T3 host cells | AID 651740 | 5,600 compounds, 21% hits | inhibition, % at 2.09 µM | T. cruzi beta-gal in NIH3T3, GalScreen luminescence, 90 h | shares compounds with T cruzi growth-1;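 active means mean inhibition above about 95%, with at least 55% of replicates also reaching it, limit read from the data; inconclusive means meets just one of the two conditions; inactive means meets neither condition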;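 further: plate controls were neutral control median for no effect and positive control median for full effect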
# NIH3T3 tox – NIH/3T3 (mouse) viability loss. 5,600 compounds, 14% hits. shares compounds with T cruzi growth-1. cytotoxicity (signal decrease), % at 8.35 µM. NIH/3T3 viability, CellTiter-Glo ATP luminescence, 90 h;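 active means mean signal decrease across replicates above about 35% based on untreated-well scatter, with enough replicates individually passing, limit read from the data; inconclusive means no rule stated though some were filed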;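 further: 0% = median of neutral control wells and 100% = median of positive control wells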
# NIH3T3 tox 2 – kills mouse NIH/3T3 fibroblasts. shares compounds with T cruzi growth-1. NIH/3T3 viability, CellTiter-Glo ATP luminescence, 90 h. inhibition, % at 24.9 µM. 5,600 compounds, 56% hits;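 active means mean loss of cell viability signal at or above a set limit, and enough replicates individually reaching it; inconclusive means meets only the mean limit or only the replicate share; inactive means meets neither condition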;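 further: 0% = median of neutral control wells and 100% = median of positive control wells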
# Starred values were filed as active, the others as inactive; ? = inconclusive; . = not tested or not shown.
SMILES,T cruzi growth-1,Pf Dd2 inh,C diff HTS,T cruzi growth-2,T cruzi growth-3,NIH3T3 tox,NIH3T3 tox 2
O=C(C1CC1)N1CC(=O)N2[C@H](C1)[C@@H](c1ccc(C#CCc3ccccc3)cc1)[C@@H]2CO,.,?,-23,.,.,.,.
C[C@@H]1CCCCO[C@@H](CN(C)S(=O)(=O)c2ccc(Cl)cc2)[C@H](C)CN([C@H](C)CO)C(=O)c2cc(NC(=O)Nc3ccc(C(F)(F)F)cc3)ccc2O1,70,-77,14,.,.,.,.
CCc1cnc(N2[C@@H](C#N)[C@@H](c3ccc(-c4cccc(F)c4)cc3)[C@@H]2CO)s1,108*,1,15,101*,106*,29,60*
COc1ccc(NC(=O)N2CCCCN3[C@H](CO)[C@H](c4ccc(C5=CCCCC5)cc4)[C@@H]3C2)cc1,114*,44,-17,110*,86,-11,81*
C[C@@H]1CCCCO[C@@H](CN(C)Cc2ccncc2)[C@@H](C)CN([C@H](C)CO)C(=O)c2cc(NC(=O)CCC(F)(F)F)ccc2O1,-26,8,-1,.,.,.,.
C[C@@H]1CN([C@@H](C)CO)C(=O)c2cc(C3=CCCC3)cnc2O[C@@H]1CN(C)Cc1cccc(F)c1,?,-19,6,110*,75,9,8
C[C@H]1CN([C@@H](C)CO)C(=O)c2cccc(NS(=O)(=O)c3cn(C)cn3)c2O[C@H]1CN(C)Cc1ccccc1,-6,31,-2,.,.,.,.
COc1ccc(CNC(=O)C[C@H]2C[C@@H]3c4cc(NC(=O)C5CCC5)ccc4O[C@@H]3[C@H](CO)O2)cc1,165*,-28,4,11,9,2,-6
O=S(=O)(c1ccccc1)N1C[C@H]2[C@@H](c3ccccc31)[C@@H](CO)N2Cc1ccc(F)cc1,84,2,27,.,.,.,.
C[C@H]1CCCCO[C@@H](CN(C)Cc2ccc(C(F)(F)F)cc2)[C@@H](C)CN([C@@H](C)CO)C(=O)c2cc(NC(=O)Nc3ccc(F)cc3)ccc2O1,94,-57,.,.,.,.,.
C[C@H]1CN([C@@H](C)CO)C(=O)c2cc(C#CC3CCCCC3)cnc2O[C@@H]1CN(C)S(=O)(=O)c1ccc(F)cc1,108*,-41,1,100*,91,13,95*
CCCC#Cc1ccc([C@@H]2[C@H](C#N)N(C(=O)C3CC3)[C@H]2CO)cc1,98*,-30,18,107*,108*,18,7
CO[C@@H]1CN(C)C(=O)c2cc(NS(=O)(=O)c3cn(C)cn3)ccc2OC[C@H](C)N(CCC(F)(F)F)C[C@@H]1C,28,22,6,.,.,.,.
CC(C)C#Cc1ccc([C@H]2[C@H](C#N)N(C(=O)C3CC3)[C@H]2CO)cc1,83,-10,-6,.,.,.,.
CO[C@H]1CN(C)C(=O)c2ccc(NS(=O)(=O)c3cccc(C)c3)cc2OC[C@H](C)NC[C@H]1C,-31,28,0,.,.,.,.
CO[C@H]1CN(C)C(=O)c2cc(NC(=O)Nc3c(C)noc3C)ccc2OC[C@H](C)N(C)C[C@H]1C,-19,14,3,.,.,.,.
O=C(C[C@H]1CC[C@@H]2[C@H](COC[C@@H](O)CN2Cc2cc(F)ccc2F)O1)N[C@@H]1CCN(Cc2ccccc2)C1,79,-66,8,.,.,.,.
N#Cc1ccc(-c2ccc3c(c2)[C@H]2[C@H](CCN2C(=O)c2ccccc2F)[C@H](CO)N3)cc1,88,-7,2,.,.,.,.
COc1ccc(S(=O)(=O)Nc2cccc3c2O[C@@H](CN(C)Cc2ccc(C(=O)Nc4ccccc4N)cc2)[C@@H](C)CN([C@H](C)CO)C3=O)cc1,.,-76,5,.,.,.,.
C[C@@H]1CCCCO[C@H](CN(C)C(=O)Nc2ccc(C(F)(F)F)cc2)[C@H](C)CN([C@H](C)CO)C(=O)c2cc(NC(=O)Cc3ccccc3)ccc2O1,?,-86*,6,109*,107*,14,56*
N#Cc1cccc(-c2ccc([C@@H]3[C@@H](CO)N4CCCCN(C(=O)Nc5ccc(F)cc5)C[C@H]34)cc2)c1,93,-8,1,.,.,.,.
O=C(Nc1cccc(Cl)c1)N[C@@H]1CC[C@H](CCNC(=O)C2CCOCC2)O[C@@H]1CO,17,8,2,.,.,.,.
CCCNC(=O)N1C[C@H]2[C@@H](c3ccccc31)[C@H](CO)N2Cc1cc(F)ccc1F,33,21,-2,.,.,.,.
OC[C@@H]1[C@@H](c2ccc(C#Cc3ccccc3)cc2)[C@@H]2CN(Cc3cncnc3)CCCCN12,101*,-35,-6,98*,56,33,103*
CO[C@H]1CN(C)C(=O)c2cc(NC(=O)NC(C)C)ccc2OC[C@@H](C)N(CCC(F)(F)F)C[C@@H]1C,24,-38,1,.,.,.,.
SMILES,T cruzi growth-1,Pf Dd2 inh,C diff HTS,T cruzi growth-2,T cruzi growth-3,NIH3T3 tox,NIH3T3 tox 2
Cc1ccc(S(=O)(=O)N(C)C[C@H]2OCCCC[C@@H](C)Oc3ccc(NS(=O)(=O)c4cn(C)cn4)cc3C(=O)N([C@H](C)CO)C[C@@H]2C)cc1,52,11,3,.,.,.,.
O=C(C[C@H]1C=C[C@H](NC(=O)Nc2cc(F)ccc2F)[C@@H](CO)O1)Nc1ccccc1,6,0,.,.,.,.,.
C[C@@H]1CCCCO[C@@H](CN(C)C(=O)C2CCCCC2)[C@H](C)CN([C@H](C)CO)C(=O)c2cc(NC(=O)Nc3cccc4ccccc34)ccc2O1,?,-41,-5,110*,105*,-40,-22
Cn1cnc(S(=O)(=O)N2CCCCN3[C@H](CO)[C@H](c4ccc(C#CC5CCCC5)cc4)[C@@H]3C2)c1,107*,-20,-17,?,29,29,33*
C[C@@H]1CCCCO[C@H](CN(C)C(=O)NC2CCCCC2)[C@H](C)CN([C@@H](C)CO)C(=O)c2cc(NC(=O)Nc3cccc4ccccc34)ccc2O1,108*,0,-12,106*,77,-28,-2
COc1ccc(S(=O)(=O)N[C@H]2CC[C@H](CC(=O)NCCc3ccccc3)O[C@@H]2CO)cc1,.,2,0,.,.,.,.
